Data from the supplement of paper PMC10849652.
Of roughly 8,800 targets only a part is listed; those with a hit were picked by preference. About 0.5% of all pairs of compound and target were hits. Unmarked numbers belong to inactive results.

Columns and labels:
Assay in all cases: log2 fold change, soluble protein after heating vs DMSO (PISA); higher = thermal stabilisation; K562 lysate, 10 uM; active = over 0.2 and 3.5 SD of the protein, either way, in both replicates (recomputed)
erlotinib = compound: C#Cc1cccc(Nc2ncnc3cc(OCCOC)c(OCCOC)cc23)c1 [erlotinib]
Method in brief: (§1)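 Pellets of K562 cells were dounce-homogenised in PBS pH 7.4 with 1 mM MgCl2, and the crude extract was held at 1 mg/mL protein for a 30 min treatment with 10 μM compound. Aliquots were heated for 3 min over 48°C-58°C and pooled before NP-40 was added to 0.5% at 4°C. The supernatant from 21,000xg for 90 min was quantified by TMTpro 16plex LC-MS/MS with channel sums equalised. Values are reported from duplicates as log-two fold change in thermal stability relative to solvent controls.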

[1] = compound: C/C(=N\NC(=O)C1=CC(=CC=C1)S(=O)(=O)N2CCOCC2)/C3=C(C=CC(=C3)Cl)O
Method in brief: as §1

[2] = compound: C1=CC(=CC=C1C2=NC3=C(N2)C=C(C=C3)C(=O)N)OC4=CC=C(C=C4)Cl
Method in brief: as §1

[3] = compound: C1=CC2=C(C=CC(=C2)/C=C\3/C(=O)NC(=NCC4=CC=CS4)S3)N=C1
Method in brief: as §1

[4] = compound: C1=CC2=NC=CN=C2C=C1/C=C/3\C(=O)NC(=O)S3
Method in brief: as §1

[5] = compound: C1=CC=C(C=C1)C2=NC(=C(N2)C3=CC=NC=C3)C4=CC(=C(C=C4)Cl)O
Method in brief: as §1

[6] = compound: C1=CC=C2C(=C1)C3=NNC4=CC=CC(=C43)C2=O
Method in brief: as §1

[7] = compound: C1CCN(C1)C(=O)NC2=CC=CC(=C2)NC3=NC=C(C(=N3)NCCC4=CN=CN4)Br
Method in brief: as §1

[8] = compound: C1CN(CCC1(CC2=CC=C(C=C2)Cl)N)C3=NC=NC4=C3C=CN4
Method in brief: as §1

IRAK-1-4 Inhibitor I = compound: C1COCCN1CCN2C3=CC=CC=C3N=C2NC(=O)C4=CC(=CC=C4)[N+](=O)[O-] [IRAK-1-4 Inhibitor I]
Method in brief: as §1

Sequence of UniProt Q9H8H3 (Q9H8H3 whole entry, looked up): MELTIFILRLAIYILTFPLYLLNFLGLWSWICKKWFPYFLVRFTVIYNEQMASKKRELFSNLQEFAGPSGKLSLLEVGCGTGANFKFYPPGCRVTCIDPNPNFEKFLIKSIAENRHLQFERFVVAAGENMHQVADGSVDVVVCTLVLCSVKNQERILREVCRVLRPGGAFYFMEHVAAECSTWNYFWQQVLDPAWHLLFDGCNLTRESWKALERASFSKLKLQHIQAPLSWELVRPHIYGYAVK
Sequence of UniProt Q8IVT5 (Q8IVT5 whole entry, looked up): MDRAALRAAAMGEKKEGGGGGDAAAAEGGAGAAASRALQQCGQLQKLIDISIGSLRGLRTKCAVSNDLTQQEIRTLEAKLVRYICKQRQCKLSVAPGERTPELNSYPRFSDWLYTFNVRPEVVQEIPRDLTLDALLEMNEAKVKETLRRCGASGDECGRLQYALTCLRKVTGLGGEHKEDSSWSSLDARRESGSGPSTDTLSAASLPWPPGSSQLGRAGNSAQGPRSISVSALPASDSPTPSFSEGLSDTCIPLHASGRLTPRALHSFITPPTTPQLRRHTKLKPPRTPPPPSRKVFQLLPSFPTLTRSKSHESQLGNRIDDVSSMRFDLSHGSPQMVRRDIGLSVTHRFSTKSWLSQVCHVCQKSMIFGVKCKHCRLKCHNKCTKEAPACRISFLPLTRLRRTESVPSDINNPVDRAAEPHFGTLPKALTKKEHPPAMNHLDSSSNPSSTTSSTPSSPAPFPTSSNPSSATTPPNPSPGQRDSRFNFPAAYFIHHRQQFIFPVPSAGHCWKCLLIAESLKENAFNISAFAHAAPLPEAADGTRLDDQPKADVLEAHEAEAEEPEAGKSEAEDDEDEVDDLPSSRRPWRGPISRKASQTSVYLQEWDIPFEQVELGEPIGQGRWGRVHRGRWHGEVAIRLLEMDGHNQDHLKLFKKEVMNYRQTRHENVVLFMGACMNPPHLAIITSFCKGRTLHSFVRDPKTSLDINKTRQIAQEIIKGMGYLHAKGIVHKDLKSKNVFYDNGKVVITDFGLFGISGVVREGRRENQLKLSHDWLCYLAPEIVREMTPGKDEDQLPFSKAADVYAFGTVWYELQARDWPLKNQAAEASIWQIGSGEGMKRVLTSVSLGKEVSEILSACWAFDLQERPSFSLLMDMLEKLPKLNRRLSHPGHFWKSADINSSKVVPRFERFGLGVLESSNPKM
Sequence of UniProt O60244 (O60244 whole entry, looked up): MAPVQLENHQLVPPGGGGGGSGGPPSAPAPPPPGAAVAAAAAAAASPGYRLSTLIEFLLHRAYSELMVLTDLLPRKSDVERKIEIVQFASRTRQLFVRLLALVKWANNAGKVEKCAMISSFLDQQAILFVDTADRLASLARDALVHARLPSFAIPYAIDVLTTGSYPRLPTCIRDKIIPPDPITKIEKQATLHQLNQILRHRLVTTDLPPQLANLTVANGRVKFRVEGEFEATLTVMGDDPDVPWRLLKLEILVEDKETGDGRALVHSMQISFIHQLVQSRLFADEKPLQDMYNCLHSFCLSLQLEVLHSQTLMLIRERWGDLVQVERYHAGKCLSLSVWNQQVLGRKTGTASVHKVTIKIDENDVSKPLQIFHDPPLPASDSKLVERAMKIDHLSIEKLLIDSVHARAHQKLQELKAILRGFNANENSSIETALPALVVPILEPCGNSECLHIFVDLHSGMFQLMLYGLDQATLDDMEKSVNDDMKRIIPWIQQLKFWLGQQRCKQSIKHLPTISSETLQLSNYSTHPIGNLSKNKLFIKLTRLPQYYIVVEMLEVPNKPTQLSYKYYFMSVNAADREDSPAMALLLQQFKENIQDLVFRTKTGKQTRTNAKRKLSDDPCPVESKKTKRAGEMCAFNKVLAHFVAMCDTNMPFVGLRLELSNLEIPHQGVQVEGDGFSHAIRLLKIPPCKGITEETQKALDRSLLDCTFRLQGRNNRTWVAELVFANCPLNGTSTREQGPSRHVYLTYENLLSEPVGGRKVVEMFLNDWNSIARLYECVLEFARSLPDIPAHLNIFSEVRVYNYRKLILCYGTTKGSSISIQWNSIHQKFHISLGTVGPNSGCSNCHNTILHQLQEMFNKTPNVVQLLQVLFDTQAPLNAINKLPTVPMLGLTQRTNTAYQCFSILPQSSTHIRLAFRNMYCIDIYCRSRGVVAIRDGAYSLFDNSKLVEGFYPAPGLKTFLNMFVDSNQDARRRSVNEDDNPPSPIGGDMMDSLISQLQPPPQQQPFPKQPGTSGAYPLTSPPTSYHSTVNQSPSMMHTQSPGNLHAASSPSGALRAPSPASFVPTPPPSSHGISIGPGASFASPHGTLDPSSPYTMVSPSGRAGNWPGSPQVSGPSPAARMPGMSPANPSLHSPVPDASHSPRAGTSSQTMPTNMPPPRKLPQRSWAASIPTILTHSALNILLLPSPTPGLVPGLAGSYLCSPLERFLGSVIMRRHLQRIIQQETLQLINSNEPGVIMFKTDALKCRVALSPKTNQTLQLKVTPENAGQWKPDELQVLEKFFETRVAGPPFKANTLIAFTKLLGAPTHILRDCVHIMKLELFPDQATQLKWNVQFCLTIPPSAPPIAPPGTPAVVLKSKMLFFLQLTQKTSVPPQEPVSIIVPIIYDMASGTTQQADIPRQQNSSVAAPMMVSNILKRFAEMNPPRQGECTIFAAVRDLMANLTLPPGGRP
Sequence of UniProt Q7Z3D4 (Q7Z3D4 whole entry, looked up): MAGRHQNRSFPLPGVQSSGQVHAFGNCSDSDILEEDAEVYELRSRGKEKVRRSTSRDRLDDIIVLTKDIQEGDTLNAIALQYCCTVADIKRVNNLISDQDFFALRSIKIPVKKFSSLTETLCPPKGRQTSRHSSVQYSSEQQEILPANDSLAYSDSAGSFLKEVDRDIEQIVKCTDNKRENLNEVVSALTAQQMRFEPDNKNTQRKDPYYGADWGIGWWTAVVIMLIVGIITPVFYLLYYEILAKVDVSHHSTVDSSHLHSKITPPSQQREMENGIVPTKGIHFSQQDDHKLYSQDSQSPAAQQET
Sequence of UniProt Q6ZWT7 (Q6ZWT7 whole entry, looked up): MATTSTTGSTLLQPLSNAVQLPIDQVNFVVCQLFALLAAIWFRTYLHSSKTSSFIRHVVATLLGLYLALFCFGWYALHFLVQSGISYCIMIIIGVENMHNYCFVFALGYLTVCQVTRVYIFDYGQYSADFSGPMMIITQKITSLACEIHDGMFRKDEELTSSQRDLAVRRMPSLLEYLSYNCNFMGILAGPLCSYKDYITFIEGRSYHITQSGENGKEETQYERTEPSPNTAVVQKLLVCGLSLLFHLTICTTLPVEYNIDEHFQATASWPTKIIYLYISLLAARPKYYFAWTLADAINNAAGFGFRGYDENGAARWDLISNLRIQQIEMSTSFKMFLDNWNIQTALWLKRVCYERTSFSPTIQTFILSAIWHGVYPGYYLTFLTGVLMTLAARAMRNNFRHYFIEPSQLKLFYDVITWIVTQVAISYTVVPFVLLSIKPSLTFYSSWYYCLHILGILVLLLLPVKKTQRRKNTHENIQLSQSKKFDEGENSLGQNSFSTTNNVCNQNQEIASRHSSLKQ
Sequence of UniProt Q6ZRQ5 (Q6ZRQ5 whole entry, looked up): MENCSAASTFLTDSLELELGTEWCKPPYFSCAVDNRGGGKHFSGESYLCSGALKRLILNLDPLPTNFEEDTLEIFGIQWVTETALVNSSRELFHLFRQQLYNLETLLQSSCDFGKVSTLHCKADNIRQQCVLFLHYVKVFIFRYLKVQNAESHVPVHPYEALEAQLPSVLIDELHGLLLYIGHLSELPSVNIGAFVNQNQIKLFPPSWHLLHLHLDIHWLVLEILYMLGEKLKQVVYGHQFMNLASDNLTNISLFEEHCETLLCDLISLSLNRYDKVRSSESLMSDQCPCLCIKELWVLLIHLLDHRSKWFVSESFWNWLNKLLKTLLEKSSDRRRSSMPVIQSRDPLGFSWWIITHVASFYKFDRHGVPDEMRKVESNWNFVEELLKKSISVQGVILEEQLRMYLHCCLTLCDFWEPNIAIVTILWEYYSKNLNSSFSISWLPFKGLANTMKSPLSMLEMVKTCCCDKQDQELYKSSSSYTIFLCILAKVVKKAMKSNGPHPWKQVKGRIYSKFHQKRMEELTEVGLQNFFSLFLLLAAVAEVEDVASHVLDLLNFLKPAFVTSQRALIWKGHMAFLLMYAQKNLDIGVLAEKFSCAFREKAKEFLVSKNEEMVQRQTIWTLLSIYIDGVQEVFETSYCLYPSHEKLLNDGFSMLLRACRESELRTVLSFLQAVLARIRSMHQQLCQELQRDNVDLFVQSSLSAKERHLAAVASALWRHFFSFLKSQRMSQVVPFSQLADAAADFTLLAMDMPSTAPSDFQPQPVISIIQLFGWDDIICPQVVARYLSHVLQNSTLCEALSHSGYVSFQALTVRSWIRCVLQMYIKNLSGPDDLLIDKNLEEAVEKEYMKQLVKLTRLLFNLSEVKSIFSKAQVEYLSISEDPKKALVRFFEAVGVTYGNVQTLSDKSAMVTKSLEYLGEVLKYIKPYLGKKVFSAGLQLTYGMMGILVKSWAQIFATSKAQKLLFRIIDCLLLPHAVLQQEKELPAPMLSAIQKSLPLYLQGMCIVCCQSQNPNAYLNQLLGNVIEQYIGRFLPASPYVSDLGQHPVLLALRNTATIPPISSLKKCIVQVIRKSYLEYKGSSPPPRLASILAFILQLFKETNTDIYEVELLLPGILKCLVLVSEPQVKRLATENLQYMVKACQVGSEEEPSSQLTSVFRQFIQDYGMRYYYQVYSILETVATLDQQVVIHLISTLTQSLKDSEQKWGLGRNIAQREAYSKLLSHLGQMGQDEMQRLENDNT
Sequence of UniProt Q9HD34 (Q9HD34 whole entry, looked up): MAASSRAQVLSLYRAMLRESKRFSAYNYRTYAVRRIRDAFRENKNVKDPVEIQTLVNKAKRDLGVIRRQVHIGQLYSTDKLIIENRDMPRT
Sequence of UniProt A9UHW6 (A9UHW6 whole entry, looked up): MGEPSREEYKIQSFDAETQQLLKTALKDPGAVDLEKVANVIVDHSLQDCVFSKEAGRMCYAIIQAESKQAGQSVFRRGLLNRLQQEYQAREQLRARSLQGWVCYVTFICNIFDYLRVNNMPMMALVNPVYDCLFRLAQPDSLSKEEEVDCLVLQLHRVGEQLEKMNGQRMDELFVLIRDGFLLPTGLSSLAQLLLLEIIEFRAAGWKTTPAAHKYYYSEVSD

| Target | log2 fold change (erlotinib) | log2 fold change [1] | log2 fold change [2] | log2 fold change [3] | log2 fold change [4] | log2 fold change [5] | log2 fold change [6] | log2 fold change [7] | log2 fold change [8] | log2 fold change (IRAK-1-4 Inhibitor I) |
| --- | --- | --- | --- | --- | --- | --- | --- | --- | --- | --- |
| MCCC1 (UniProt Q96RQ3) | 0.037 | -0.028 | 0.048 | -0.052 | 0.025 | -0.029 | -0.085 | -0.022 | 0.077 | -0.008 |
| MIF4GD isoform 3 (UniProt A9UHW6) | -0.006 | 0.041 | 0.03 | 0.028 | -0.073 | 0.039 | -0.03 | -0.052 | 0.051 | -0.04 |
| KSR1 (UniProt Q8IVT5) | 0.011 | -0.099 | -0.038 | 0.058 | 0.022 | 0.059 | -0.078 | 0.015 | -0.037 | -0.008 |
| MICU1 isoform 3 (UniProt Q9BPX6) | 0.009 | 0.049 | -0.029 | -0.017 | -0.012 | -0.047 | 0.001 | 0.016 | 0.012 | 0.024 |
| MRPL10 isoform 2 (UniProt Q7Z7H8) | -0.032 | 0 | 0.043 | 0.022 | -0.141 | -0.002 | -0.016 | -0.062 | 0.015 | 0.014 |
| KIF4B (UniProt Q2VIQ3) | -0.018 | -0.035 | -0.017 | 0.032 | -0.005 | 0.034 | 0.004 | -0.003 | -0.027 | -0.061 |
| MLST8 (UniProt Q9BVC4) | 0.038 | 0.008 | -0.041 | 0.015 | 0.012 | 0.015 | 0.002 | -0.091 | 0.033 | -0.001 |
| LZTS1 (UniProt Q9Y250) | 0.182 | 0.832 | 0.291 | -0.011 | -0.12 | 0.113 | -0.075 | -0.2 | -0.07 | 0.055 |
| MED14 (UniProt O60244) | -0.012 | 0.018 | 0.008 | 0.027 | 0.015 | 0 | -0.066 | -0.014 | -0.042 | 0.005 |
| LYRM4 (UniProt Q9HD34) | -0.009 | 0.016 | 0.02 | -0.117 | -0.017 | -0.011 | -0.002 | -0.02 | 0.06 | 0.005 |
| LRPPRC (UniProt P42704) | 0.04 | 0.028 | -0.02 | 0.048 | 0.067 | -0.004 | -0.017 | -0.012 | 0.006 | 0.006 |
| MANEA (UniProt Q5SRI9) | -0.079 | -0.119 | 0.076 | 0.089 | 0.027 | 0.118 | -0.092 | -0.014 | 0.016 | 0.041 |
| LDAH isoform 2 (UniProt Q9H6V9) | -0.017 | -0.015 | -0.057 | -0.023 | 0.005 | -0.01 | -0.021 | -0.032 | 0 | 0.029 |
| MAPK3 (UniProt P27361) | 0 | 0.02 | 0 | -0.025 | 0.031 | 0.01 | 0.052 | 0.021 | 0.055 | 0.049 |
| MLH1 (UniProt P40692) | 0.018 | 0.021 | -0.011 | 0.012 | -0.079 | 0.025 | -0.019 | -0.037 | 0.015 | -0.002 |
| MRPL35 (UniProt Q9NZE8) | -0.005 | -0.237 | -0.025 | 0.296 (active) | 0.012 | -0.011 | -0.133 |  |  | -0.041 |
| MBOAT2 (UniProt Q6ZWT7) | -0.003 | 0.014 | -0.111 | -0.022 | -0.036 | -0.007 | -0.076 | -0.148 | -0.011 | -0.065 |
| METTL7A (UniProt Q9H8H3) | 0.029 | 0.043 | 0.183 | 0.008 | -0.041 | 0.048 | -0.016 | 0.385 (active) | 0.06 | 0.036 |
| MAPK1 (UniProt P28482) | -0.021 | -0.017 | 0.001 | 0.001 | -0.016 | -0.003 | 0.065 | 0.017 | 0.009 | -0.009 |
| MMS22L (UniProt Q6ZRQ5) | 0.067 | 0.032 | 0 | -0.093 | 0.037 |  | 0.064 | 0.019 | -0.021 |  |
| LYSMD3 (UniProt Q7Z3D4) | -0.067 | -0.051 | 0.044 | 0.069 | 0.05 | 0.007 | -0.11 | 0.037 | 0 | -0.01 |
| LARS (UniProt Q9P2J5) | 0.021 | 0.05 | -0.024 | 0.024 | 0.013 | 0.016 | -0.026 | -0.012 | -0.002 | -0.032 |
| MON2 isoform 5 (UniProt Q7Z3U7) | 0.031 | -0.031 | -0.018 | 0.019 | 0.001 | -0.016 | -0.021 | 0.012 | 0.04 | 0.009 |
| LRRC40 (UniProt Q9H9A6) | -0.014 | 0.009 | 0.004 | -0.002 | -0.028 | -0.015 | -0.014 | -0.036 | -0.011 | -0.017 |
| KPNA2 (UniProt P52292) | 0.009 | 0.03 | -0.026 | 0.005 | 0.002 | -0.003 | -0.053 | -0.017 | 0.013 | -0.02 |
| MAP2K7 isoform 4 (UniProt O14733) | -0.042 | -0.034 | 0.037 | 0.091 | 0.241 | 0.044 | 0.586 (active) | -0.106 | 0.078 | -0.123 |
| KRIT1 (UniProt O00522) | 0.071 | 0.061 | 0.043 | -0.074 | 0.177 | 0.038 | -0.034 | -0.042 | 0.043 | -0.073 |
| KMT2A isoform 3 (UniProt Q03164) | -0.022 | 0.351 | 0.041 | -0.047 | -0.014 | -0.069 | -0.004 | 0.005 | -0.06 | 0.07 |
| MACROD1 (UniProt Q9BQ69) | 0.025 | 0.017 | 0.009 | 0.02 | 0.283 | -0.005 | -0.074 | 0.131 | -0.002 | 0.081 |
